Laboratory results taken from the supplement of paper PMC11006884.
Targets with a hit are over-represented here; the source holds about 6,500 in all. About 2% of all pairs of compound and target were hits.

The targets below were run with COC(=O)C#Cc1ccccc1 [methyl 3-phenylpropiolate] (assay: log2 ratio of iodoacetamide-alkyne labeling of the cysteine site, DMSO over compound (competition); higher = stronger covalent engagement of the cysteine by the compound, active = 1 or more). Conditions: 500 µM; treatment time 1 h; system: HEK293T cell lysate.
Summary of the method: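 After 1 h at ambient temperature with vehicle or electrophile (500 µM), HEK293T lysate (2 mg/mL) was labelled for 1 h with iodoacetamide alkyne and clicked to sCIP-TMT reagents. Pooled samples were trypsin-digested overnight at 37 °C, streptavidin-enriched, acid-eluted and analysed by Orbitrap Eclipse LC-MS/MS with FAIMS, then quantified in FragPipe over three replicates with duplicate channels. A cysteine's log2 competition ratio is its mean control-channel over mean compound-channel reporter intensity. Cysteines quantified in only one replicate were not included.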

Chain of UniProt Q86W56 (Q86W56 whole entry, looked up): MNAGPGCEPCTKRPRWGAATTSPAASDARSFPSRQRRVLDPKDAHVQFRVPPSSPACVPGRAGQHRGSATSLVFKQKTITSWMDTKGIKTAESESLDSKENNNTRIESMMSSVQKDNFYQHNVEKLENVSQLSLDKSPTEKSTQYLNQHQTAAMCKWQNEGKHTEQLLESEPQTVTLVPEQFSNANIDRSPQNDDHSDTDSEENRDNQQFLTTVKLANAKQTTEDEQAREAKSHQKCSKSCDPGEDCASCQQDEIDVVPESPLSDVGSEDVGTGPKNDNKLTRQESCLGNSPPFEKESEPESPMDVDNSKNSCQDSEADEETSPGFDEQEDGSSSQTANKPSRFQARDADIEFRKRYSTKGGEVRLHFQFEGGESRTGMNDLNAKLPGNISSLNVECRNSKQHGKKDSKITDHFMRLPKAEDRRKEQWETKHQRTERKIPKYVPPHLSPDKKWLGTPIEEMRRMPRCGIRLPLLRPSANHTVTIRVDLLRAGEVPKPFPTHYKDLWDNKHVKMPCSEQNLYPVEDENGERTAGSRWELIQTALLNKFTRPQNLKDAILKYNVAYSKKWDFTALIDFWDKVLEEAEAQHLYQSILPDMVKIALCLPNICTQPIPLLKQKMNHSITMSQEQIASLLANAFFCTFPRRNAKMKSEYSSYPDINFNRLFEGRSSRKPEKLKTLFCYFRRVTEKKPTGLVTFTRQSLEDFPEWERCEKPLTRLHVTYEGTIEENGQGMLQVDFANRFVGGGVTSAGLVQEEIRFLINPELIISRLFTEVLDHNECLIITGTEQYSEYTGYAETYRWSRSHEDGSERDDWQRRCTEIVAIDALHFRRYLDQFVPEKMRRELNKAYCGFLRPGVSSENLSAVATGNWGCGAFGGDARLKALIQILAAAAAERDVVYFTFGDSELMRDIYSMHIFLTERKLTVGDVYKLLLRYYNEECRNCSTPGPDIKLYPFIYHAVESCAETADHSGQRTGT
Chain of UniProt Q9BQE3 (Q9BQE3 whole entry, looked up): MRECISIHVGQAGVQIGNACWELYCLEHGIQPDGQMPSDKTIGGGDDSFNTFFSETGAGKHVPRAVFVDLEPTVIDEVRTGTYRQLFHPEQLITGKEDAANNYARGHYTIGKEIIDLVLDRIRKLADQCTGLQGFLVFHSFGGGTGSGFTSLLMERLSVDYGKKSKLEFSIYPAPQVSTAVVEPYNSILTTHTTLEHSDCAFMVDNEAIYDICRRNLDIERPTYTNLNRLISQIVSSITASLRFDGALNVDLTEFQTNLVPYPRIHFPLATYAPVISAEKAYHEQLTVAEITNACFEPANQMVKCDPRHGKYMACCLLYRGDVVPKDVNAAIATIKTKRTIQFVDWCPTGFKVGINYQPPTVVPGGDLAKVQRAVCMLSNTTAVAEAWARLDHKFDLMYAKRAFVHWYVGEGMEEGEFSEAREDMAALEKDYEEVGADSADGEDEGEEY
Chain of UniProt Q92945 (Q92945 whole entry, looked up): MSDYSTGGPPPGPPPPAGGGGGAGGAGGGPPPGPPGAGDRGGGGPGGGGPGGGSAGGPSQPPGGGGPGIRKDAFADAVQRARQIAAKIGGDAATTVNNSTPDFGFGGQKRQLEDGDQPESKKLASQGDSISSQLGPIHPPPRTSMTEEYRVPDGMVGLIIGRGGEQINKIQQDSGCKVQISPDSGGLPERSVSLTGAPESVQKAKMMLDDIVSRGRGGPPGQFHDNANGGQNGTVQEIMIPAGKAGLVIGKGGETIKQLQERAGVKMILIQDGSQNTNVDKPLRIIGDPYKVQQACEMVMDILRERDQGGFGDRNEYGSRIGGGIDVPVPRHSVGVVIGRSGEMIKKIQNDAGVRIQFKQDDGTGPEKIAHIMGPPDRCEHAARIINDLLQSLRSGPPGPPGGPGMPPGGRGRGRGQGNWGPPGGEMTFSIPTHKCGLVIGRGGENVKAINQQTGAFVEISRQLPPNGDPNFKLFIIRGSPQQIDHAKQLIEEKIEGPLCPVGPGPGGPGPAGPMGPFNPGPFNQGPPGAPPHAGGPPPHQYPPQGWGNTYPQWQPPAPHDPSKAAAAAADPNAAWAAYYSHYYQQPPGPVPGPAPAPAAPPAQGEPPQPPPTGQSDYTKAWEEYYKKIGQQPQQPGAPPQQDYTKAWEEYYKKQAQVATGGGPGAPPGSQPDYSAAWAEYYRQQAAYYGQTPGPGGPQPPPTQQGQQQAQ
Chain of UniProt Q8IWS0 (Q8IWS0 whole entry, looked up): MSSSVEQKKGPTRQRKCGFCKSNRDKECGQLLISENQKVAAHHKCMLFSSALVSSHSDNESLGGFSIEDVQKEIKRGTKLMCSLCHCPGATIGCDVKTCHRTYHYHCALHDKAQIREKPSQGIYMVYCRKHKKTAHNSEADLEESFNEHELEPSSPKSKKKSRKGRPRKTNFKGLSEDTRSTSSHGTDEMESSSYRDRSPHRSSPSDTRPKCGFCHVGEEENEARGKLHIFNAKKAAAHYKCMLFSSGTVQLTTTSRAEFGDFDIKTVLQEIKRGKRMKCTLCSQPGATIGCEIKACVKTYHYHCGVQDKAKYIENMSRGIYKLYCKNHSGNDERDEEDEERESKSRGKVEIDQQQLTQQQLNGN
Chain of UniProt Q6AI08 (Q6AI08 whole entry): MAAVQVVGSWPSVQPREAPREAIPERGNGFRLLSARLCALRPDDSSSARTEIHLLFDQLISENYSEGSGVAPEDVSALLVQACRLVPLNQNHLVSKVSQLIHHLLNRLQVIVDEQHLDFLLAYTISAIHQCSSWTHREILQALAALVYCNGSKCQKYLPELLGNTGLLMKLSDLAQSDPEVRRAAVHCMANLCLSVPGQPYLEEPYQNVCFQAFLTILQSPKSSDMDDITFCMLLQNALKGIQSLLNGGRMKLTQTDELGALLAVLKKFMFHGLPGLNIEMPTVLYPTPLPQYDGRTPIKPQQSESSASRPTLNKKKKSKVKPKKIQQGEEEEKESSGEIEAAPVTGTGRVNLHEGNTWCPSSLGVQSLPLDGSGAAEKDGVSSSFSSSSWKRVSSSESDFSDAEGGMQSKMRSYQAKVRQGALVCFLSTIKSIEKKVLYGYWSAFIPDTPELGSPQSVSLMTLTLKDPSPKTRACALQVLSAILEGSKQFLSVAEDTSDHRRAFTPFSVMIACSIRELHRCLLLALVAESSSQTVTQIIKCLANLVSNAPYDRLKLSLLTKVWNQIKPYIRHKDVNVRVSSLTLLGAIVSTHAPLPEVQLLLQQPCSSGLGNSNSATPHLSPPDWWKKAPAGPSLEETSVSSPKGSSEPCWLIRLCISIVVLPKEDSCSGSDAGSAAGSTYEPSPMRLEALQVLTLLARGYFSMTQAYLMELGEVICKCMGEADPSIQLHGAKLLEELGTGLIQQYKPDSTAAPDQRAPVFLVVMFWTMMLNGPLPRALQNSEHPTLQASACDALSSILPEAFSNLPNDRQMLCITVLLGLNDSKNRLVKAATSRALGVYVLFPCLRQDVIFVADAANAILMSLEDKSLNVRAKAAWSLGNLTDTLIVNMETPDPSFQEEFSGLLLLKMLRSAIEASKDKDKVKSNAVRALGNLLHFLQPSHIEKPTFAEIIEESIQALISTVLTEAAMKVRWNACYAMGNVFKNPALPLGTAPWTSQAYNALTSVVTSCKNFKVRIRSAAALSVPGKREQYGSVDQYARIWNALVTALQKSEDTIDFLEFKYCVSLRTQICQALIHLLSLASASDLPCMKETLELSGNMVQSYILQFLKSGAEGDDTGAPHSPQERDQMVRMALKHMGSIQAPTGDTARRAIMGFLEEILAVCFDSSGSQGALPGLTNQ
Chain of UniProt Q69YN2 (Q69YN2 whole entry, looked up): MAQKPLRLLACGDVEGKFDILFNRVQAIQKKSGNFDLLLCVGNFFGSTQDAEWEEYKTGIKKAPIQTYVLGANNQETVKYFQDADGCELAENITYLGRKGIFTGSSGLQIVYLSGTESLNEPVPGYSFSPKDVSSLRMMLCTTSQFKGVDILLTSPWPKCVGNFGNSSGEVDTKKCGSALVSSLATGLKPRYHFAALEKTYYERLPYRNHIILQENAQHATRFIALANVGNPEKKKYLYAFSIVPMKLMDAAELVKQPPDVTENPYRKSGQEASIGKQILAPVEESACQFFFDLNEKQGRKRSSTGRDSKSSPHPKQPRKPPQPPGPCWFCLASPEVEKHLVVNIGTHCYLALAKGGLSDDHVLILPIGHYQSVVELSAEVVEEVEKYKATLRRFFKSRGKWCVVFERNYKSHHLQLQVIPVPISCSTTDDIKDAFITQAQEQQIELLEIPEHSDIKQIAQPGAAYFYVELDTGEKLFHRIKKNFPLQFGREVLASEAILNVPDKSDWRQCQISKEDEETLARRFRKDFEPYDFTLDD
Chain of UniProt Q5VT66 (Q5VT66 whole entry): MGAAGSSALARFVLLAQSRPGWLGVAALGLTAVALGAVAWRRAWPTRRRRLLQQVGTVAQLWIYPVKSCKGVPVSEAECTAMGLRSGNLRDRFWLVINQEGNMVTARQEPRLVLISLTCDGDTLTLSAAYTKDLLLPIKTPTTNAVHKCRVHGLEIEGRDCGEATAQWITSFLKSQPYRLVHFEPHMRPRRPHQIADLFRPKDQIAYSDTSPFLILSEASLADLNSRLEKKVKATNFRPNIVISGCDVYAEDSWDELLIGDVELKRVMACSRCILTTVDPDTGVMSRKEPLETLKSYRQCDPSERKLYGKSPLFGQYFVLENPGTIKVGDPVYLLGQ
Chain of UniProt Q9BQ67 (Q9BQ67 whole entry, looked up): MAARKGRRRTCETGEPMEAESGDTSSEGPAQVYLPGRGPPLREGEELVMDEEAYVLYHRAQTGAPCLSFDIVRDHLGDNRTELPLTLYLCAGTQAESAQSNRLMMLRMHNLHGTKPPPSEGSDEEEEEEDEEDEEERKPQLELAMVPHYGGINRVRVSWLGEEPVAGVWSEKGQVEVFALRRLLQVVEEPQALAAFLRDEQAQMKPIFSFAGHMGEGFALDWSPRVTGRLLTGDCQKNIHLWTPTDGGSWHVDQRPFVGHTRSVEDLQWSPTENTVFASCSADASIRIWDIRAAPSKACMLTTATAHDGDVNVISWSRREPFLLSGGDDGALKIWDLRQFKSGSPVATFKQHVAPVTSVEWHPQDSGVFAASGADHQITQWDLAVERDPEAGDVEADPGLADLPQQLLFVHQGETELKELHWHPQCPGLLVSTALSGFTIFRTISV

Row | Target | log2 ratio of iodoacetamide-alkyne labeling
1 | UniProt Q6PJG6_C720 | 0.324 (inactive)
2 | TUBA1C C295 (UniProt Q9BQE3) | 0.453 (inactive)
3 | NGLY1 C197 (UniProt Q96IV0) | 0.0457 (inactive)
4 | KTN1 C1105 (UniProt Q86UP2) | 0.28 (inactive)
5 | HEATR6 C360 (UniProt Q6AI08) | 0.657 (inactive)
6 | ZFYVE16 C174 (UniProt Q7Z3T8) | 0.35 (inactive)
7 | PHF6 C28 (UniProt Q8IWS0) | 0.287 (inactive)
8 | SLFN11 C126 (UniProt Q7Z7L1) | 0.146 (inactive)
9 | IRF2BP2 C16 (UniProt Q7Z5L9) | 0.113 (inactive)
10 | RPL36AL C72 (UniProt Q969Q0) | 0.0561 (inactive)
11 | PHF3 C1616 (UniProt Q92576) | 1.14 (active)
12 | CWF19L1 C176 (UniProt Q69YN2) | -0.136 (inactive)
13 | AKAP1 C147 (UniProt Q92667) | 1.02 (active)
14 | KHSRP C296 (UniProt Q92945) | 0.00483 (inactive)
15 | PARG C963 (UniProt Q86W56) | 0.0715 (inactive)
16 | DDX54 C73 (UniProt Q8TDD1) | 0.301 (inactive)
17 | SIN3A C486 (UniProt Q96ST3) | -0.0562 (inactive)
18 | UniProt Q6PJG6_C228 | 1.06 (active)
19 | GRWD1 C299 (UniProt Q9BQ67) | 0.364 (inactive)
20 | UBR4 C1450 (UniProt Q5T4S7) | 0.138 (inactive)
21 | PBK C112 (UniProt Q96KB5) | 0.35 (inactive)
22 | MARC1 C273 (UniProt Q5VT66) | 0.102 (inactive)
